Changes are numbered by the printed parent chain.

Experimental findings from article PMC8384837, “Expanding the binding specificity for RNA recognition by a PUF domain” are described below.

What all share (experiment): yeast three-hybrid, YBZ-1, SC-Leu-His + 0.5 mM 3-AT, 4 days
Holding throughout (conditions): tags: N-Gal4 AD-HA kept; label: inside an RPR1-promoter hybrid RNA with tandem MS2 sites; ssRNA

One test addresses PUM1 PUF domain R8-RKK (Homo sapiens, UniProt Q14671 828-1176, N1122R;Y1123K;Q1126K). The method, boiled down: (§1)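 Pumilio-1 PUF domain libraries, randomized (NNK) at the three base-contacting residues of each repeat, were co-expressed with matching RNA elements from a centromeric plasmid in strain YBZ-1 (LexA–MS2 coat fusion, HIS3 reporter). Transformants were plated on SC-Leu (input) and SC-Leu-His + 0.5 mM 3-AT (selection) for four days, and repeat regions were PCR-amplified and Illumina-sequenced. The interaction score is the log2 change in variant frequency from input to selection, with pseudocount 1 where absent.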

The target in the next test is PUM1 PUF domain R5-GWS (Homo sapiens, UniProt Q14671 828-1176, C1007G;R1008W;Q1011S). The method, boiled down: as §1
A further test addresses T1, PUM1 PUF domain R6-VFS (Homo sapiens, UniProt Q14671 828-1176, N1043V;Y1044F;Q1047S).
T1 sequence: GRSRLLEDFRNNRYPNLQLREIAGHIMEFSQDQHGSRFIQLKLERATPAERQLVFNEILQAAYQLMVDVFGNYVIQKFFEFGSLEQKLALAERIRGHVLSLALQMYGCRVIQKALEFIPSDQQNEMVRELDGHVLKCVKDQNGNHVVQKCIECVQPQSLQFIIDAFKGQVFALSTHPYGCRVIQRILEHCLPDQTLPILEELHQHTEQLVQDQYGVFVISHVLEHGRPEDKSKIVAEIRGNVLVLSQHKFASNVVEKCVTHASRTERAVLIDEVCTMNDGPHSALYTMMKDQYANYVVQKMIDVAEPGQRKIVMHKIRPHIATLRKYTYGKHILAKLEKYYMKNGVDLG
The method, boiled down: as §1

A further test addresses PUM1 PUF domain R8-LYK (Homo sapiens, UniProt Q14671 828-1176, N1122L;Q1126K). Put shortly: as §1
The target in another test is T2, PUM1 PUF domain R6-CFY (Homo sapiens, UniProt Q14671 828-1176, N1043C;Y1044F;Q1047Y).
T2 sequence: T1 sequence with V216C, S220Y
The method, boiled down:
as §1

The target in the next test is PUM1 PUF domain R4-GPS (Homo sapiens, UniProt Q14671 828-1176, N971G;H972P;Q975S). Put shortly: as §1
The target in another test is PUM1 PUF domain R5-DFA (Homo sapiens, UniProt Q14671 828-1176, C1007D;R1008F;Q1011A). Put shortly:
as §1

The target of the next test is PUM1 PUF domain R1-CWR (Homo sapiens, UniProt Q14671 828-1176, S863C;R864W;Q867R). The method, boiled down: as §1
The target of another test is PUM1 PUF domain R3-FSS (Homo sapiens, UniProt Q14671 828-1176, C935F;R936S;Q939S). Put shortly:
as §1

Another test has as its target PUM1 PUF domain R7-TVA (Homo sapiens, UniProt Q14671 828-1176, S1079T;N1080V;E1083A). Put shortly:
as §1

For a further test, the target named is PUM1 PUF domain R7-RTL (Homo sapiens, UniProt Q14671 828-1176, S1079R;N1080T;E1083L). The method, boiled down: as §1
A further test deals with PUM1 PUF domain R7-RRA (Homo sapiens, UniProt Q14671 828-1176, S1079R;N1080R;E1083A). Put shortly:
as §1

The next test addresses T3, PUM1 PUF domain R6-AYQ (Homo sapiens, UniProt Q14671 828-1176, N1043A).
T3 sequence: T1 sequence with V216A, F217Y, S220Q
The method, boiled down: as §1

Another test concerns the target PUM1 PUF domain R5-KGL (Homo sapiens, UniProt Q14671 828-1176, C1007K;R1008G;Q1011L). Put shortly:
as §1

The target in a further test is PUM1 PUF domain R3-MWG (Homo sapiens, UniProt Q14671 828-1176, C935M;R936W;Q939G). The method, boiled down: as §1
In another test the target is PUM1 PUF domain R3-RRR (Homo sapiens, UniProt Q14671 828-1176, C935R;Q939R). The method, boiled down: as §1
The target in a further test is PUM1 PUF domain R1-RGI (Homo sapiens, UniProt Q14671 828-1176, S863R;R864G;Q867I). The method, boiled down:
as §1

A further test deals with PUM1 PUF domain R8-HYP (Homo sapiens, UniProt Q14671 828-1176, N1122H;Q1126P). Put shortly:
as §1

In another test the target is PUM1 PUF domain R2-CFP (Homo sapiens, UniProt Q14671 828-1176, N899C;Y900F;Q903P). Put shortly: as §1
Another test deals with PUM1 PUF domain R4-THP (Homo sapiens, UniProt Q14671 828-1176, N971T;Q975P). The method, boiled down: as §1

Chain of PUM1 PUF domain R4-GPS (Q14671 828-1176 N971G/H972P/Q975S): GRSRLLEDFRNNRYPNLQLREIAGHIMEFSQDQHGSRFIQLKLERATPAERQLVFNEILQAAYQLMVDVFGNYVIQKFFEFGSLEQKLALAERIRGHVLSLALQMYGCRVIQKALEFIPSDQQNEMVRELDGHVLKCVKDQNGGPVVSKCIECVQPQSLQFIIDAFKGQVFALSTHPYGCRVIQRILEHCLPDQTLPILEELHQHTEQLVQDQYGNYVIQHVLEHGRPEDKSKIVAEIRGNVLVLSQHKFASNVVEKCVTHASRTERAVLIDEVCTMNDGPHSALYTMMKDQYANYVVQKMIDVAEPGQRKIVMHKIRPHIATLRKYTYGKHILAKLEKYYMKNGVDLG
Chain of PUM1 PUF domain R8-HYP (Q14671 828-1176 N1122H/Q1126P): as the sequence (Q14671 828-1176 N971G/H972P/Q975S) above, with G144N, P145H, S148Q, N295H, Q299P counted along it
Chain of PUM1 PUF domain R3-RRR (Q14671 828-1176 C935R/Q939R): as the sequence (Q14671 828-1176 N971G/H972P/Q975S) above, with C108R, Q112R, G144N, P145H, S148Q counted along it

Regarding “GGCUAGAACUAGUGGAUCCCCCGGCGCCCGGCGGCUCGAGCCCGGGUAAGUGUAAAUAGUCUGCAUGCCGCCGGGCGCCAUGCCUGCAGGUCGACUCUAGAAAACAUG”, the binding signal was 4.25 log2 enrichment (interaction score) in the test with PUM1 PUF domain R8-RKK; 4.65 log2 enrichment (interaction score) in the test with PUM1 PUF domain R5-GWS; 2.71 log2 enrichment (interaction score) with PUM1 PUF domain R6-VFS; 5.28 log2 enrichment (interaction score) with PUM1 PUF domain R8-LYK; 2.39 log2 enrichment (interaction score) with PUM1 PUF domain R6-CFY; 4.4 log2 enrichment (interaction score) in the test with PUM1 PUF domain R4-GPS. Also, the binding signal in the test with PUM1 PUF domain R5-DFA is 4.36 log2 enrichment (interaction score).

Regarding “GGCUAGAACUAGUGGAUCCCCCGGCGCCCGGCGGCUCGAGCCCGGGUAAGUGUAAAUGGUCUGCAUGCCGCCGGGCGCCAUGCCUGCAGGUCGACUCUAGAAAACAUG”, the binding signal with PUM1 PUF domain R1-CWR was 1.23 log2 enrichment (interaction score).

Turning to “GGCUAGAACUAGUGGAUCCCCCGGCGCCCGGCGGCUCGAGCCCGGGUAAGUGUAAGUAGUCUGCAUGCCGCCGGGCGCCAUGCCUGCAGGUCGACUCUAGAAAACAUG”, the binding signal with PUM1 PUF domain R3-FSS was 2.46 log2 enrichment (interaction score).

Take “GGCUAGAACUAGUGGAUCCCCCGGCGCCCGGCGGCUCGAGCCCGGGUAAGUUUAAAUAGUCUGCAUGCCGCCGGGCGCCAUGCCUGCAGGUCGACUCUAGAAAACAUG”: the binding signal with PUM1 PUF domain R7-TVA was 3.46 log2 enrichment (interaction score); in the test with PUM1 PUF domain R7-RTL it was 3.26 log2 enrichment (interaction score); with PUM1 PUF domain R7-RRA, 3.23 log2 enrichment (interaction score).

With “GGCUAGAACUAGUGGAUCCCCCGGCGCCCGGCGGCUCGAGCCCGGGUAAGUCUAAAUAGUCUGCAUGCCGCCGGGCGCCAUGCCUGCAGGUCGACUCUAGAAAACAUG”, in the test with PUM1 PUF domain R7-RRA, the binding signal is 5.23 log2 enrichment (interaction score).

For the sequence “GGCUAGAACUAGUGGAUCCCCCGGCGCCCGGCGGCUCGAGCCCGGGUAAGUGAAAAUAGUCUGCAUGCCGCCGGGCGCCAUGCCUGCAGGUCGACUCUAGAAAACAUG”, the binding signal was 1.54 log2 enrichment (interaction score) with PUM1 PUF domain R6-CFY and 4.26 log2 enrichment (interaction score) with PUM1 PUF domain R6-AYQ.

For “GGCUAGAACUAGUGGAUCCCCCGGCGCCCGGCGGCUCGAGCCCGGGUAAGUGUCAAUAGUCUGCAUGCCGCCGGGCGCCAUGCCUGCAGGUCGACUCUAGAAAACAUG”, in the test with PUM1 PUF domain R5-KGL, the binding signal was 3.86 log2 enrichment (interaction score).

“GGCUAGAACUAGUGGAUCCCCCGGCGCCCGGCGGCUCGAGCCCGGGUAAGUGUACAUAGUCUGCAUGCCGCCGGGCGCCAUGCCUGCAGGUCGACUCUAGAAAACAUG”: the binding signal with PUM1 PUF domain R4-GPS is 1.84 log2 enrichment (interaction score).

For the sequence “GGCUAGAACUAGUGGAUCCCCCGGCGCCCGGCGGCUCGAGCCCGGGUAAGUGUAAUUAGUCUGCAUGCCGCCGGGCGCCAUGCCUGCAGGUCGACUCUAGAAAACAUG”, the values for the binding signal with PUM1 PUF domain R3-MWG and in the test with PUM1 PUF domain R3-RRR were 3.86 log2 enrichment (interaction score) and 3.73 log2 enrichment (interaction score), respectively.

Consider “GGCUAGAACUAGUGGAUCCCCCGGCGCCCGGCGGCUCGAGCCCGGGUAAGUGUAAAUCGUCUGCAUGCCGCCGGGCGCCAUGCCUGCAGGUCGACUCUAGAAAACAUG”, for which the binding signal was 2.06 log2 enrichment (interaction score) with PUM1 PUF domain R1-RGI and 6.18 log2 enrichment (interaction score) in the test with PUM1 PUF domain R1-CWR.

Take “GGCUAGAACUAGUGGAUCCCCCGGCGCCCGGCGGCUCGAGCCCGGGUAAGCGUAAAUAGUCUGCAUGCCGCCGGGCGCCAUGCCUGCAGGUCGACUCUAGAAAACAUG”: the binding signal with PUM1 PUF domain R8-RKK was 4.27 log2 enrichment (interaction score); with PUM1 PUF domain R8-LYK, 5.14 log2 enrichment (interaction score); with PUM1 PUF domain R8-HYP it was 5.46 log2 enrichment (interaction score).

Take “GGCUAGAACUAGUGGAUCCCCCGGCGCCCGGCGGCUCGAGCCCGGGUAAGUGUAAAAAGUCUGCAUGCCGCCGGGCGCCAUGCCUGCAGGUCGACUCUAGAAAACAUG”: in the test with PUM1 PUF domain R2-CFP, the binding signal was 10.2 log2 enrichment (interaction score).

On to “GGCUAGAACUAGUGGAUCCCCCGGCGCCCGGCGGCUCGAGCCCGGGUAAGGGUAAAUAGUCUGCAUGCCGCCGGGCGCCAUGCCUGCAGGUCGACUCUAGAAAACAUG”, for which the binding signal in the test with PUM1 PUF domain R8-HYP was 2.77 log2 enrichment (interaction score).

For “GGCUAGAACUAGUGGAUCCCCCGGCGCCCGGCGGCUCGAGCCCGGGUAAGUGUAAAUUGUCUGCAUGCCGCCGGGCGCCAUGCCUGCAGGUCGACUCUAGAAAACAUG”, in the test with PUM1 PUF domain R1-RGI, the binding signal is 1.53 log2 enrichment (interaction score).

With “GGCUAGAACUAGUGGAUCCCCCGGCGCCCGGCGGCUCGAGCCCGGGUAAGUGUAUAUAGUCUGCAUGCCGCCGGGCGCCAUGCCUGCAGGUCGACUCUAGAAAACAUG”, the figures for the binding signal with PUM1 PUF domain R4-THP and with PUM1 PUF domain R4-GPS were 2.79 log2 enrichment (interaction score) and 2.94 log2 enrichment (interaction score), respectively.
